# TGFb SMAD3 inh: blocks TGF-b signaling | Potency, µM (highest dose often 46.1 µM), for inactives: at the top dose activity, negative = inhibition, most hits filed as inhibitors | HepG2 CAGA-GFP TGF-b/SMAD3 reporter, GFP fluorescence, 18 h; TGF-beta stimulated, 500 pg/mL final | 410,000 compounds, 1.2% hits; also: % is scaled to controls: 0 for no effect and ±100 for the full control effect; nearly all actives have a fitted effect of over 65% in size
#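 Smad-responsive CAGA-GFP expression was quantified in HEPG2 cells exposed to compounds and 500 pg/mL final TGF-beta for 18 h at 37 degrees C; unstimulated wells defined full inhibition.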
# ATXN2 expr inh: inhibitors of ATXN2 expression. HEK-293 ATXN2-luciferase reporter, luminescence, 24 h. AID 1745845. Potency, µM (top dose mostly 57 µM), without a hit: top-dose activity change, negative = inhibition, most hits filed as inhibitors. 360,000 compounds, 0.72% hits; also: % is scaled to controls: 0 for no effect and ±100 for the full control effect; nearly all actives have a fitted effect of over 55% in size
#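 qHTS (up to 57 uM final) was run with 24 h compound exposure of reporter cells at 37 °C. Each well was multiplexed: SteadyGlo luminescence measured ATXN2-luciferase expression after a fluorogenic Gly-Phe-AFC viability readout (25 uM final).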
# Gal4-VP16 FLuc: counter-screen for ROR gamma inhibitors: Gal4-VP16 reporter | Drosophila S2 Gal4-VP16 UAS-luciferase, luminescence, 20 h | Potency, µM (series often up to 53.6 µM), inactives show at the top dose activity, negative = inhibition, hits mostly inhibitors | 310,000 compounds, 3.5% hits | AID 2546;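 also: Gal4-VP16 expression switched on by copper sulfate through the metallothionein promoter; % is scaled to controls: 0 for no effect and ±100 for the full control effect; nearly all actives have a fitted effect of over 50% in size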
# HepG2 viability: kills HepG2 cells in TGF-b inhibitor counter-screen; AID 588856; Potency, µM (doses to about 46.1 µM), for the others: top-dose activity change, negative = cytotoxicity, usual class: cytotoxic; 410,000 compounds, 0.76% hits; HepG2 CAGA-GFP viability, ATP luminescence, 18 h
#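 CellTiter-Glo luminescence gave cytotoxicity after 18 hours at 37 degrees C. The cells were HepG2 CAGA-GFP in 1% FBS DMEM, stimulated with 500 pg/mL TGF-beta after compound addition. %Activity was normalised to no-cell wells (complete cell-killing) and DMSO (no toxicity), and curves were fitted and classified.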
# ATXN viability: viability counter-screen for ATXN expression inhibitors; S2 cells (HEK-293 line with an ATXN2-luciferase reporter) viability, CellTiter-Fluor protease fluorescence, 24 h; Potency, µM (top dose mostly 56.7 µM), most hits filed as cytotoxic; 400,000 compounds, 0.49% hits; AID 651635; also: nearly all actives have a fitted effect of over 40% in size
# RORg inh: ROR gamma (mouse) transcription inhibition; 310,000 compounds, 5.4% hits; Potency, µM (highest dose often 53.6 µM), inactives show at the top dose activity change, negative = inhibition, most hits filed as inhibitors; Drosophila S2 Gal4-RORgamma UAS-luciferase reporter, 20 h; P51450; AID 2551; also: % is scaled to controls: 0 for no effect and ±100 for the full control effect; nearly all actives have a fitted effect of over 60% in size
# Target sequence (P51450 whole entry, looked up, the tested form may be a part): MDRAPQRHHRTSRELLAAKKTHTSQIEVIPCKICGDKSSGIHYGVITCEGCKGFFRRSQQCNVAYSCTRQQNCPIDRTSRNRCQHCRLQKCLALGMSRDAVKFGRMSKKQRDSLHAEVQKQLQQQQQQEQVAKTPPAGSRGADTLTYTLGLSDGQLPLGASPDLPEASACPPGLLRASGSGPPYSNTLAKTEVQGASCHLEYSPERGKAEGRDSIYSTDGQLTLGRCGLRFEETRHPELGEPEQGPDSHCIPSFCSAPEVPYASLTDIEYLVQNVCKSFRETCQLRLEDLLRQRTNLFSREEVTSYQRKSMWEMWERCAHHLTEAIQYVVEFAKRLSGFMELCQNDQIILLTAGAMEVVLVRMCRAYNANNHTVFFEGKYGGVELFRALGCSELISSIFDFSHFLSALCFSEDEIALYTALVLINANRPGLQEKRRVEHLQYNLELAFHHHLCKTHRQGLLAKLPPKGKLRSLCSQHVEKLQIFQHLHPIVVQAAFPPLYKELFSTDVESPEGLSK
#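 Stable Schneider cell line, Gal4 DNA-binding domain fused to ROR gamma, UAS-luciferase. Cmpd 1 hr RT → CuSO4 700 uM final → 20 hr RT → luciferase reagent 10 min → luminescence.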
# Starred values were filed as active, the others as inactive; i = inactive; ? = inconclusive; nt = no result shown; ! = not confirmed by another sample; [ ] = dose if it differs, or a comment. Hits are enriched below; roughly 6.1% of the tested compounds scored in any of these assays. Calls follow the shape of the dose curve; as a rule, active = well fitted curve in the direction sought with a large enough effect; inconclusive = small, poorly fitted or top-dose-only effect, or another doubt; inactive = no such curve, though single readings can be large; an effect the other way counts as inactive or inconclusive. Potency is read from the fitted curve at half-maximal effect.
SMILES,TGFb SMAD3 inh,ATXN2 expr inh,Gal4-VP16 FLuc,HepG2 viability,ATXN viability,RORg inh
COc1ccc(C(=O)NC(=S)Nc2ccc(CN3CCCCC3)cc2)cc1Cl,?,-11%,?,5%,?,20µM*
CCOC(=O)c1ccc(NC(=O)c2cc(C)nc3ccccc23)cc1,9%,-12%,0%,7%,i,?
CC(=O)c1cccc(NC(=S)NC(=O)C(C)C)c1,7%,2%,-1%,0%,i,13µM*
O=C(N/N=C/c1ccco1)C(O)C(O)C(=O)N/N=C/c1ccco1 (centres undefined),-5%,7%,-2%,0%,i,-5%
Cc1c(C(=O)NC2CCCc3ccccc32)oc2ccccc12 (centres undefined),2%,12%,8%,-8%,i,4.5µM*
Cc1c(Cl)cccc1-n1ncc(C(=O)NCc2cccs2)c1C1CCN(C(=O)OC(C)(C)C)CC1,-3%,0%,nt,-18%,i,nt
CCC(=O)[C@@]1(C)[C@H](C)C[C@@H]2[C@@H]3CCC4=CC(=O)C=C[C@@]4(C)[C@H]3[C@H](O)C[C@]21C,nt,nt,-13%[17 µM],nt,nt,-21%[2.98 µM]
CCOC(=O)c1sc(NNC(=O)c2ccc(C)cc2)nc1C,0%,1%,?,-54%,i,0.79µM*
COc1ccc(CN2CC[C@H]3C=CC[C@@H](C(=O)Nc4ccc(Cl)c(C(F)(F)F)c4)[C@H]3C2=O)cc1OC,11µM*!,-19%,nt,-14%,?,nt
c1ccc(CCCNCCCn2cnc3c(OCc4ccccc4)ncnc32)cc1,?,?,nt,-100%,25µM*,nt
CC1CN(C(=O)N2c3ccccc3Sc3ccccc32)CC(C)O1 (centres undefined),-29%,36%,3.5µM*,0%,i,31%
O=C(O)CCN1C(=O)/C(=C2\C(=O)N(Cc3ccccc3Cl)c3ccccc32)SC1=S,nt,nt,1%,nt,nt,-1%
CNC(=S)Nc1cccc(C(C)=O)c1,-7%,2%,0%,1%,i,-14%
Clc1ccc(-c2ccc(/C=N/Nc3nncc(-c4ccccc4)n3)o2)cc1,-6%,-8%,0.79µM*,5%,?,0.79µM*
Cc1ccc(Cl)cc1N1CCN(C(=O)CCCn2c(=O)[nH]c3ccc(Br)cc3c2=O)CC1,11µM*,?,nt,-36%,?,nt
CC(=O)c1cc(C(=O)Nc2ccc3ccccc3c2)c(C)o1,14%,-7%,-17%,-7%,i,-7%
CC(=O)NS(=O)(=O)c1ccc(NC(=O)c2cc(-c3ccc(C)cc3)nc3ccccc23)cc1,-3%,13%,-3%,1%,i,?
O=S(=O)(NCCc1csc2nc(-c3ccccc3)nn12)c1cccs1,?,nt,nt,-22%,nt,nt
CCn1cc(C(=O)N2CCN(c3ccc(OC)cc3)CC2)c(=O)c2cc(S(=O)(=O)N(C)C3CCCCC3)ccc21,-1%,11%,nt,10%,i,nt
COc1ccc(-n2cnc3cc(NCc4cccs4)ccc32)cc1,-24%,53%,7%,-45%,i,14µM*
C=CCn1c(=N)n(CC(=O)c2cccc([N+](=O)[O-])c2)c2ccccc21,0%,-19%,-16%,0%,?,-3%
COc1ccccc1-c1cc(C(F)(F)F)nc(S(=O)(=O)CCCC(=O)Nc2cccnc2Cl)n1,?,?,8.9µM*,2%,?,4µM*
Cc1ccc(NC(=S)NNC(=O)c2c([N+](=O)[O-])c(C)nn2C)cc1,-2%,-2%,-19%,-3%,i,13µM*
CC(C)(C)n1ncc2c(=O)n(Cc3ccc(C#N)c(F)c3)cnc21,-3%,nt,nt,-1%,nt,nt
CC(C)(C)c1ccc(-c2cc(C(=O)NNC(=O)Nc3ccccc3)c3ccccc3n2)cc1,0%,94%,?,-52%,i,1µM*
SMILES,TGFb SMAD3 inh,ATXN2 expr inh,Gal4-VP16 FLuc,HepG2 viability,ATXN viability,RORg inh
CCOc1ccc2[nH]c3c(NCCN(C)C)ncnc3c2c1,nt,nt,25%,nt,nt,5%
Cc1nn2c3ccccc3nc2c2ccccc12,?,7%,-23%,16µM*,i,?
CCOC(=O)CC(C(=O)OCC)C1CCCCC1=O (centres undefined),nt,nt,-6%,nt,nt,-11%
O=C(CSc1nc(=O)n(Cc2ccco2)c2c1CCC2)NCc1ccccc1,-28%,-4%,nt,2%,i,nt
COc1ccc(Cl)cc1NC(=O)CCCS(=O)(=O)c1nc(-c2ccc(OC)c(OC)c2)cc(C(F)(F)F)n1,2.8µM*,nt,nt,14µM*,nt,nt
CC(C)(C)c1ccc(S(=O)(=O)N2CCC(c3ccncc3)CC2)cc1,2.8µM*,?,nt,-69%,?,nt
COc1ccc(-c2nc3ccccc3[nH]2)cc1,8%,0%,8.9µM*,7.9µM*,i,7.9µM*
COc1ccc(CNC(=O)C2CCN(c3nc4ccccc4[nH]3)CC2)c(OC)c1,0%,nt,nt,-29%,nt,nt
COc1c(C(=O)NCCSC(C)(C)C)ccc2ccccc12,10%,24%,0%,-6%,i,2.2µM*
O=C(COc1ccccc1F)OCc1cc(=O)n2nc(-c3cccs3)sc2n1,-4%,-4%,nt,3%,i,nt
O=C(COc1ccccc1F)c1ccc(O)cc1O,2%,27%,?,6%,i,3.2µM*
COCCCNC(=O)CCCn1c(SCC(=O)c2ccc(F)cc2)nc2c(sc3ccccc32)c1=O,-3%,13%,nt,-5%,i,nt
CN(C)S(=O)(=O)c1ccc(C(=O)Nc2nnc(-c3ccco3)o2)cc1,-19%,11%,3.2µM*,-30%,i,1µM*
CN1CCN(c2ccc(NC(=O)COc3ccccc3Cl)cc2)CC1,4%,-7%,17%,-34%,i,24%
CCS(=O)(=O)N1CCC2(CC1)OC(=O)C(C)=C2C(=O)NCc1ccc(OC)c(OC)c1,-2%,10%,nt,-16%,i,nt
COC(=O)c1sccc1NC(=O)Nc1ccc(C)cc1C,-1%,7%,?,-23%,i,?
COC(=O)/C=C1/S/C(=N/NC(=O)c2ccc(OC)cc2)NC1=O,-1%,19%,?,6%,i,14µM*
C[C@H](CO)N1C[C@H](C)[C@@H](CN(C)Cc2ccc(C(=O)Nc3ccccc3N)cc2)Oc2c(NC(=O)C3CCCCC3)cccc2C1=O,-25%,?,nt,-22%,20µM*,nt
CCN(CC)S(=O)(=O)c1ccc(Cl)c(NC(=O)CSc2nnc(-c3cccs3)o2)c1,-1%,-2%,-5%,-7%,i,3%
